The nature of experiment [1]: NCI Yeast Anticancer Drug Screen. Data for the rad50 strain (AID 155).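 Also: 0% = growth of vehicle-only cultures of the same strain.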 Particulars: S. cerevisiae rad50 strain growth inhibition, hits give high values. The method in brief: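 Genetically altered yeast (DNA repair pathway); compound treatment; growth inhibition vs vehicle ctrl.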
Experiment [2] can be described thus: NCI Yeast Anticancer Drug Screen. Data for the mec2-1 strain (AID 157). To be noted: S. cerevisiae mec2-1 strain, hits give high values. In a few lines: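 Vehicle-treated cultures served as reference for growth inhibition of compound-exposed mec2-1 yeast.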
The nature of experiment [3]: NCI Yeast Anticancer Drug Screen. Data for the sgs1 mgt1 strain (AID 161).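 Also: 0% = growth of cultures given vehicle only.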 Particulars: S. cerevisiae sgs1 mgt1 strain, hits give high values. The method in brief:
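Genetically altered yeast, compound exposure, growth inhibition relative to vehicle.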

The nature of experiment [4]: NCI Yeast Anticancer Drug Screen. Data for the cln2 rad14 strain (AID 165).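 Also: 0% = growth equal to vehicle treated cultures.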 To be noted: S. cerevisiae cln2 rad14 strain, hits give high values. The method in brief:
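Each compound was tested on cln2 rad14 yeast. Inhibition of growth was calculated against vehicle-exposed controls.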

Experiment [5] in a line: NCI Yeast Anticancer Drug Screen. Data for the bub3 strain (AID 167). Particulars: S. cerevisiae bub3 mutant strain, hits give high values. In a few lines:
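Yeast carrying a defined mutation is treated with each compound, and growth is compared with that of vehicle-exposed cells to give inhibition.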

Experiment [6] can be described thus: NCI Yeast Anticancer Drug Screen. Data for the mlh1 rad18 strain (AID 175). To be noted: S. cerevisiae mlh1 rad18 strain growth inhibition, hits give high values. In a few lines: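 Vehicle-treated cultures served as the reference for growth inhibition in a yeast strain carrying DNA damage repair alterations exposed to each compound.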
[7] abbreviates: at 5.0 µM (retest, dose inferred, filed as 0.5).
[8] abbreviates: at 50.0 µM (retest, dose inferred, filed as 5.0).

This note sets out measurements from PubChem BioAssay (NCI).

The panel holds about 79,000 compounds, 15% with a hit somewhere; the sample as a whole holds those more often. Unmarked numbers belong to inactive results. The source made the active and inactive calls. Rule as the data show it: active = growth inhibition above about 70%; inactive = the rest.

As for `COc1cc2c3c(c4ccc(OC)c(OC)c4c2cc1OC)CN1CCC[C@@H]1C3`, the growth inhibition was 11% in experiment [1] (setting [7]); 95% (active) in experiment [1] (setting [8]); 92% (active) in experiment [1] (at 50.0 µM); 8% in experiment [2] (setting [7]); 99% (active) in experiment [2] (setting [8]); 93.5% (active) in experiment [2] (at 50.0 µM). For the same compound, the growth inhibition is 15% in experiment [3] (setting [7]); 96% (active) in experiment [3] (setting [8]); 93% (active) in experiment [3] (at 50.0 µM); 1% in experiment [4] (setting [7]); 92% (active) in experiment [4] (setting [8]); 91.2% (active) in experiment [4] (at 50.0 µM). The growth inhibition in experiment [5] (setting [7]) is 8%; in experiment [5] (setting [8]) it was 98% (active); in experiment [5] (at 50.0 µM) it was 92.3% (active); in experiment [6] (setting [7]) it was -29%; in experiment [6] (setting [8]), 93% (active); in experiment [6] (at 50.0 µM), 88.5% (active).
Consider `Cc1c2ccnc(-c3ccc(F)cc3)c2cc2c1[nH]c1ccccc12`, for which the growth inhibition in experiment [1] (setting [7]) was -3%; in experiment [1] (setting [8]), 1%; in experiment [1] (at 50.0 µM), -0.35%; in experiment [2] (setting [7]) it was -14%; in experiment [2] (setting [8]), 15%; in experiment [2] (at 50.0 µM) it was -14.4%. Moreover, the growth inhibition in experiment [3] (setting [7]) is -26%; in experiment [3] (setting [8]) it was 48%; in experiment [3] (at 50.0 µM), 65.8%; in experiment [4] (setting [7]), 7%; in experiment [4] (setting [8]), 17%; in experiment [4] (at 50.0 µM), -35.9%. The growth inhibition in experiment [5] (setting [7]) was -2%; in experiment [5] (setting [8]) it was 1%; in experiment [5] (at 50.0 µM), -17.1%; in experiment [6] (setting [7]), -3%; in experiment [6] (setting [8]), 11%; in experiment [6] (at 50.0 µM) it was -5.15%.
Take `CN(C)c1ccc(/C=C/c2nc3ccccc3s2)cc1`: the growth inhibition in experiment [1] (setting [7]) is 8%; in experiment [1] (setting [8]), 79% (active); in experiment [1] (at 50.0 µM) it was 3.1%; in experiment [2] (setting [7]), 14%; in experiment [2] (setting [8]), 60%; in experiment [2] (at 50.0 µM), 23.6%. Besides, the growth inhibition was -3% in experiment [3] (setting [7]); 91% (active) in experiment [3] (setting [8]); 4.3% in experiment [3] (at 50.0 µM); -3% in experiment [4] (setting [7]); 14% in experiment [4] (setting [8]); 36.4% in experiment [4] (at 50.0 µM). For the same compound, the growth inhibition in experiment [5] (setting [7]) was -3%; in experiment [5] (setting [8]), 1%; in experiment [5] (at 50.0 µM), -2.45%; in experiment [6] (setting [7]), 30%; in experiment [6] (setting [8]), 91% (active); in experiment [6] (at 50.0 µM), 83.3% (active).
Take `CC(CCN)(CCN)[N+](=O)[O-]`: the growth inhibition was 16% in experiment [1] (setting [7]); 18% in experiment [1] (setting [8]); 8.3% in experiment [1] (at 50.0 µM); -1% in experiment [2] (setting [7]); -27% in experiment [2] (setting [8]); 15.8% in experiment [2] (at 50.0 µM). Moreover, the growth inhibition in experiment [3] (setting [7]) was -4%; in experiment [3] (setting [8]) it was 27%; in experiment [3] (at 50.0 µM), -13.6%; in experiment [4] (setting [7]), -25%; in experiment [4] (setting [8]), -2%; in experiment [4] (at 50.0 µM) it was 46.3%. For the same compound, the growth inhibition in experiment [5] (setting [7]) is -5%; in experiment [5] (setting [8]) it was -1%; in experiment [5] (at 50.0 µM), 6.9%; in experiment [6] (setting [7]), 4%; in experiment [6] (setting [8]), 9%; in experiment [6] (at 50.0 µM), 15.4%.
With `C/C(=N\OC(=O)c1ccccc1)[N+](=O)[O-]`, the growth inhibition is -50% in experiment [1] (setting [7]); 98% (active) in experiment [1] (setting [8]); 88.1% (active) in experiment [1] (at 50.0 µM); -6% in experiment [2] (setting [7]); 100% (active) in experiment [2] (setting [8]); 77.8% (active) in experiment [2] (at 50.0 µM). Moreover, the growth inhibition in experiment [3] (setting [7]) is -11%; in experiment [3] (setting [8]), 99% (active); in experiment [3] (at 50.0 µM) it was 72% (active); in experiment [4] (setting [7]), -27%; in experiment [4] (setting [8]), 99% (active); in experiment [4] (at 50.0 µM) it was 81.8% (active). Besides, the growth inhibition in experiment [5] (setting [7]) is -61%; in experiment [5] (setting [8]), 85% (active); in experiment [5] (at 50.0 µM), 56.9%; in experiment [6] (setting [7]), -54%; in experiment [6] (setting [8]), 98% (active); in experiment [6] (at 50.0 µM), 65.4%.
As to `OC1(c2ccccc2)CN(CCl)CC(c2ccccc2)O1` (stereo not given), the growth inhibition in experiment [1] (setting [7]) was -2%; in experiment [1] (setting [8]) it was 7%; in experiment [1] (at 50.0 µM), -10.6%; in experiment [2] (setting [7]), 0%; in experiment [2] (setting [8]), 2%; in experiment [2] (at 50.0 µM) it was 17.3%. Moreover, the growth inhibition in experiment [3] (setting [7]) was -1%; in experiment [3] (setting [8]) it was 7%; in experiment [3] (at 50.0 µM), 46%; in experiment [4] (setting [7]), 12%; in experiment [4] (setting [8]) it was 15%; in experiment [4] (at 50.0 µM) it was 10.4%. Besides, the growth inhibition was 2% in experiment [5] (setting [7]); 6% in experiment [5] (setting [8]); 71.8% (active) in experiment [5] (at 50.0 µM); -2% in experiment [6] (setting [7]); 7% in experiment [6] (setting [8]); 47.4% in experiment [6] (at 50.0 µM).
On to `NS(=O)(=O)c1ccc(-n2cccc2)cc1`, for which the growth inhibition is 0% in experiment [1] (setting [7]); -4% in experiment [1] (setting [8]); 10.6% in experiment [1] (at 50.0 µM); -2% in experiment [2] (setting [7]); -3% in experiment [2] (setting [8]); -11.3% in experiment [2] (at 50.0 µM). Also, the growth inhibition is -1% in experiment [3] (setting [7]); -3% in experiment [3] (setting [8]); -1.6% in experiment [3] (at 50.0 µM); 1% in experiment [4] (setting [7]); -1% in experiment [4] (setting [8]); 56.6% in experiment [4] (at 50.0 µM). Also, the growth inhibition in experiment [5] (setting [7]) is -6%; in experiment [5] (setting [8]), -7%; in experiment [5] (at 50.0 µM), 23.5%; in experiment [6] (setting [7]), -2%; in experiment [6] (setting [8]), -3%; in experiment [6] (at 50.0 µM) it was 7.7%.
On to `Cc1cnc(Sc2ncccc2[N+](=O)[O-])[nH]c1=O`, for which the growth inhibition was 2% in experiment [1] (setting [7]); 7% in experiment [1] (setting [8]); -7% in experiment [1] (at 50.0 µM); -3% in experiment [2] (setting [7]); 21% in experiment [2] (setting [8]); 43.1% in experiment [2] (at 50.0 µM). Also, the growth inhibition in experiment [3] (setting [7]) was 5%; in experiment [3] (setting [8]) it was 14%; in experiment [3] (at 50.0 µM), 29.1%; in experiment [4] (setting [7]) it was -3%; in experiment [4] (setting [8]) it was 2%; in experiment [4] (at 50.0 µM) it was 26.1%. Besides, the growth inhibition in experiment [5] (setting [7]) is 6%; in experiment [5] (setting [8]), 9%; in experiment [5] (at 50.0 µM) it was -2.7%; in experiment [6] (setting [7]) it was 0%; in experiment [6] (setting [8]), 24%; in experiment [6] (at 50.0 µM) it was 27.9%.
On to `O=C(NCCCCC(NC(=O)OCc1ccccc1)C(=O)Nc1ccc(Nc2ccc(NC(=O)C(CCCCNC(=O)OCc3ccccc3)NC(=O)OCc3ccccc3)cc2)cc1)OCc1ccccc1` (stereo not given), for which the growth inhibition was 0% in experiment [1] (setting [7]); -12% in experiment [1] (setting [8]); 99% (active) in experiment [1] (at 50.0 µM); -3% in experiment [2] (setting [7]); -13% in experiment [2] (setting [8]); 99.5% (active) in experiment [2] (at 50.0 µM). In addition, the growth inhibition is -2% in experiment [3] (setting [7]); -29% in experiment [3] (setting [8]); 99.4% (active) in experiment [3] (at 50.0 µM); -1% in experiment [4] (setting [7]); 0% in experiment [4] (setting [8]); 87.7% (active) in experiment [4] (at 50.0 µM). In addition, the growth inhibition in experiment [5] (setting [7]) was 2%; in experiment [5] (setting [8]) it was 34%; in experiment [5] (at 50.0 µM), 99.1% (active); in experiment [6] (setting [7]) it was -1%; in experiment [6] (setting [8]), -12%; in experiment [6] (at 50.0 µM) it was 98.4% (active).
For `CCCCCCCCCCSC(=NCC)NCC`, the growth inhibition is 2% in experiment [1] (setting [7]); 99% (active) in experiment [1] (setting [8]); 66.9% in experiment [1] (at 50.0 µM); 4% in experiment [2] (setting [7]); 99% (active) in experiment [2] (setting [8]); 49.9% in experiment [2] (at 50.0 µM). Besides, the growth inhibition is 51% in experiment [3] (setting [7]); 99% (active) in experiment [3] (setting [8]); 46.7% in experiment [3] (at 50.0 µM); -6% in experiment [4] (setting [7]); 99% (active) in experiment [4] (setting [8]); 77.3% (active) in experiment [4] (at 50.0 µM). In addition, the growth inhibition is 27% in experiment [5] (setting [7]); 99% (active) in experiment [5] (setting [8]); 59% in experiment [5] (at 50.0 µM); 0% in experiment [6] (setting [7]); 99% (active) in experiment [6] (setting [8]); 99.5% (active) in experiment [6] (at 50.0 µM).
